Inconclusive results are not listed. A number with no mark means an inactive call. Calls of active or inactive are those of the source. Calls come from the whole dose curve; as a rule, active = well fitted activation curve with a large enough effect in the repeat runs; inconclusive = weak or mixed curves; inactive = flat fitted curve, though single readings scatter.
Assay: A CellTox Green Cytotoxicity Assay to monitor cytotoxicity in HEK293 cells - 40 hour (AID 1224871); note: nearly all actives have a fitted effect of over 45% in size
Details: CellTox Green fluorescence; series mostly up to 76.8 µM; cytotoxicity increase: at the top concentration
Method in brief: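 HEK293 cells, 600/well, were preincubated 5 hours and then exposed to compounds at 37 C for up to 40 hours. A cell-impermeant cyanine dye staining dead-cell DNA was read by fluorescence at 0, 8, 16, 24, 32 and 40 h time points.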
% is set by controls: 0 for no effect and ±100 for the full control effect; potency is the fitted concentration of half-maximal effect.

SMILES | cytotoxicity increase | Potency
BrCCCCCCBr | -0.509% | 
Nc1cnn(-c2ccccc2)c(=O)c1Cl | -12.2% | 
Fc1cc(Br)ccc1CBr | 0.725% [at 35.3 µM] | 
Nc1cc2c3c(c1)C(c1ccccc1)=N[C@@H](NC(=O)c1cccnc1)C(=O)N3CC2 | -10.5% | 
O=[N+]([O-])c1cc(Cl)c(Cl)c(Cl)c1 |  | 21.7 µM (active)
CCCSC(=O)N(CCC)CCC | 26.2% | 
Cc1cc(C)c(C(=O)P(=O)(C(=O)c2c(C)cc(C)cc2C)c2ccccc2)c(C)c1 | -7.64% | 
CC(Oc1ccc(Oc2ncc(C(F)(F)F)cc2Cl)cc1)C(=O)O (configuration not stated) | -1.12% | 
Cc1coc2c1CCC(C)C2 (configuration not stated) | -3.19% | 
CC(N)=S | -4.9% | 
CCN(CC)CCOC(=O)C(C)(c1ccccc1)c1ccccc1 | 0.615% [at 35.3 µM] | 
O=C1c2ccccc2C(=O)c2ccccc21 | -0.882% [at 15.8 µM] | 
CCCCC(=O)Cl | -4.07% | 
CCC(=O)C(CCN(C)C)(c1ccccc1)c1ccccc1 | -4.26% [at 35.3 µM] | 
c1cc2c(c(N3CCNCC3)c1)OCCO2 | -7.26% [at 35.3 µM] | 
CCCSC(=O)Cl | -0.425% | 
N#CC(CCc1ccc(Cl)cc1)(Cn1cncn1)c1ccccc1 (configuration not stated) |  | 49 µM (active)
CCOC(=O)NC(=S)Nc1ccccc1NC(=S)NC(=O)OCC | 5.86% | 
ClC(Cl)Br | -0.0633% | 

SMILES | cytotoxicity increase | Potency
C(CCOCC1CO1)COCC1CO1 (configuration not stated) | 2.08% | 
OC(c1ccccc1)(c1ccccc1)C1CCNCC1 | 3.41% [at 35.3 µM] | 
CCN(CC)C(=O)[C@@H]1C=C2c3cccc4[nH]cc(c34)C[C@H]2N(C)C1 | 20.4% [at 200 µM] | 
NC(=S)C(N)=S | -2.38% | 
CNC(=O)O/N=C(\C)SC | -8.61% | 
N#CCBr | 0.48% | 
CCCCCCI | 15.8% | 
CC(CC(C#N)(c1ccccc1)c1ccccc1)N(C)C (configuration not stated) | 10.7% | 
CS(=O)(=O)c1cc(C(F)(F)F)ccc1C(=O)c1cnoc1C1CC1 | 1.67% | 
C[C@]1(O)CC[C@H]2[C@@H]3CCC4=CC(=O)CC[C@]4(C)[C@@]3(F)[C@@H](O)C[C@@]21C | -3.98% | 
O=C(Oc1ccc(Br)cc1)N1CCN2CCC1CC2 | -18.6% | 
COc1cc2c(cc1OC)[C@@]13CCN4CC5=CCO[C@H]6CC(=O)N2[C@H]1[C@H]6[C@H]5C[C@H]43 | 0.507% | 
CCCCCCBr | -5.06% | 
CCN(CC)C(C)C(=O)c1ccccc1 (configuration not stated) | -1.45% [at 35.3 µM] | 
O=NN1CCCCC1 | -4.88% | 
CN(N=O)C(N)=O | -3.94% | 
OCCSCSCCO | 0.893% | 
CCCCOC(=O)[C@@H](C)Oc1ccc(Oc2ccc(C#N)cc2F)cc1 | -0.401% | 
